# Results as given in PubChem BioAssay AID1259245 (Vanderbilt High Throughput Screening Facility, 2017).
# In all, about 40,000 compounds went through this assay and about 1,400 (3.5%) were called active.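 How the source made its calls: active means any of four per-well response measures lying three or more SD from its plate-wide compound average, in either direction; inactive means the rest, inconclusive results apart.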 This excerpt belongs to a sample that is enriched for actives.
# Molecular target: Voltage-dependent calcium channel gamma-2 subunit (Mus musculus) + Glutamate receptor 2 (Rattus norvegicus) (UniProt O88602+P19491)
# Assay: AMPAR-TARP gamma-2 complex positive or negative modulation – cell-based, membrane potential dye, primary screen (AID 1259245)
# Conditions: HEK293 GluA2+stargazin, membrane potential dye (FDSS), glutamate EC50, at 30 µM, hits were called plate by plate, in both directions; compound max-min signal: compound-alone response (agonism); glutamate slope, % of max: measured here: glutamate response slope, % max
# Voltage-dependent calcium channel gamma-2 subunit (Mus musculus) + Glutamate receptor 2 (Rattus norvegicus), sequence (O88602 whole entry, looked up): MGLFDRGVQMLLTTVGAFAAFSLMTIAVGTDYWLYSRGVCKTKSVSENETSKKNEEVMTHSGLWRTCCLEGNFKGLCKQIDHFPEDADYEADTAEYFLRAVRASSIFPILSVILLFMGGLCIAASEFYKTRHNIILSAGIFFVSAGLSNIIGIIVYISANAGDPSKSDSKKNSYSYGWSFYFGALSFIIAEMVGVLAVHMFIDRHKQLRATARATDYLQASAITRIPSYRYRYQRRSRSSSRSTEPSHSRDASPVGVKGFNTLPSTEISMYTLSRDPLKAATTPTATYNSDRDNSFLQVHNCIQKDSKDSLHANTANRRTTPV
# Voltage-dependent calcium channel gamma-2 subunit (Mus musculus) + Glutamate receptor 2 (Rattus norvegicus), sequence (P19491 whole entry, looked up): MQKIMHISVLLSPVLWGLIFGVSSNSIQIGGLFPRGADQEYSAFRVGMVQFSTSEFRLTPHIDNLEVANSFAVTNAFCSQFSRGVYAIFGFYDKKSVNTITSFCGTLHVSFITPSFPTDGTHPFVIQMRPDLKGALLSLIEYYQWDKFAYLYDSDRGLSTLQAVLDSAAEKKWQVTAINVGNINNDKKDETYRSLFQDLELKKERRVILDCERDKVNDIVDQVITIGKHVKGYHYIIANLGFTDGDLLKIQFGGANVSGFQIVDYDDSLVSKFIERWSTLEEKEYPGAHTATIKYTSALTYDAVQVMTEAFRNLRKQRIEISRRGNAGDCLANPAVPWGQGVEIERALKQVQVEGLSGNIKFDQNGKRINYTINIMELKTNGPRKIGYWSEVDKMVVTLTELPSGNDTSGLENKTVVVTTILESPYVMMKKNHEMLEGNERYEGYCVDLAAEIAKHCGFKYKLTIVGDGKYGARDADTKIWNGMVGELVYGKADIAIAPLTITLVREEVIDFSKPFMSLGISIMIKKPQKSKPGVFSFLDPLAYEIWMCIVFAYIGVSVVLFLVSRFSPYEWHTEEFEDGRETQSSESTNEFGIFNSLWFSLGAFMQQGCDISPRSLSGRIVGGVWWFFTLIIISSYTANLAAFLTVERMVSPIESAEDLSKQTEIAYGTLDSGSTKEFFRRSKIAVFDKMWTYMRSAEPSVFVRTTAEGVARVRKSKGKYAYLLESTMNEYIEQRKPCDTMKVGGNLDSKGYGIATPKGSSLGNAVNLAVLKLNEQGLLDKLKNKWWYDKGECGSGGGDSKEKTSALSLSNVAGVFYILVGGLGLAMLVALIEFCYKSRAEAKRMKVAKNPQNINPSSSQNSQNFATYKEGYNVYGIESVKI
Structure (SMILES),compound max-min signal,"glutamate response, % of max","glutamate slope, % of max"
O=C(NCc1ccsc1)c1c(F)cccc1F,0.0794,28.8% (inactive),48.6%
CCc1ccc(NC(=O)Cn2c(=O)c3c(N4CCN(C(C)=O)CC4)ccnc3n(C)c2=O)cc1,0.159,32.2% (active),55.8%
Cc1cccc(C(=O)Nc2cccc(N3CCCC3=O)c2)c1,0.114,45.7% (inactive),67.6%
O=C(/C=C/c1cccs1)NCC1CCN(C(=O)COc2ccccc2)CC1,0.0649,42% (inactive),61.3%
COc1ccc(-n2nc3c(c2NC(=O)C(=O)N2CCCCC2)CSC3)cc1,0.0721,33.6% (active),59.2%
O=c1oc2ccc(Cl)cc2cc1S(=O)(=O)c1ccccc1F,0.0854,39.3% (inactive),60%
O=S(=O)(c1ccccc1)N1CCN(Cc2nnnn2-c2ccc(F)cc2)CC1,0.0497,29.1% (inactive),63.3%
COc1ccc(CC(=O)NCCOc2cc(C)cc(C)c2)cc1OC,0.0873,52% (inactive),63.4%
Cc1nn(-c2ccccc2)c2ncc(C(=O)Nc3ccc(F)cc3F)c(Cl)c12,0.0815,20.8% (inactive),43.5%
COc1ccccc1CCNC(=O)C(=O)Nc1cc([N+](=O)[O-])ccc1C,0.125,47.7% (inactive),62.3%
CCCCc1ccc(-n2c(C)cn3c4c(=O)n(CC(=O)OC)c(=O)n(C)c4nc23)cc1,0.103,55.1% (inactive),73.4%
CSc1ccccc1C(=O)NCC(C)(O)C1CC1 (centres undefined),0.0943,38.3% (inactive),57.1%
C=CCN1CC(c2nc3ccccc3n2Cc2cccc(Cl)c2)CC1=O (centres undefined),0.132,29.6% (active),36.6%
CN1CCc2c(sc(NC(=O)c3ccc(Br)cc3)c2-c2nc3ccccc3s2)C1,0.139,53.9% (inactive),74%
C=CCOC(=O)COc1ccc2c(c1)O/C(=C\c1cc(OC)ccc1OC)C2=O,0.106,58.4% (inactive),60.4%
Cc1cccc(Nc2ccc(N3CCN(S(=O)(=O)c4cccs4)CC3)nn2)n1,0.445,13.5% (active),21.9%
O=C(CCCc1ccccc1)N1CCN(c2ccc3nnc(-c4ccco4)n3n2)CC1,0.203,48.1% (inactive),68.2%
COc1cc2cc(CNc3ccc(C)cc3)c(=O)n(CC(=O)Nc3ccccc3F)c2cc1OC,0.116,25.6% (inactive),49.4%
COc1ccc2nc(N(CCN3CCOCC3)C(=O)c3ccccc3S(C)(=O)=O)sc2c1,0.0288,22.5% (inactive),42.4%

Structure (SMILES),compound max-min signal,"glutamate response, % of max","glutamate slope, % of max"
CN1C(=O)Cc2cc(NC(=O)NC(c3ccccc3)c3ccccc3)ccc21,0.121,41.8% (inactive),60.5%
COc1ccc2nc(N(CCN3CCOCC3)C(=O)c3cc4cc([N+](=O)[O-])ccc4s3)sc2c1,0.0573,31% (inactive),45.5%
O=C(NCc1ccccc1)N1CCN(c2ccc(-c3ccncc3)nn2)CC1,0.115,17.8% (inactive),40.4%
COc1cccc(-c2noc(C3CCN(S(=O)(=O)c4ccc(C)cc4)CC3)n2)c1OC,0.0999,28.5% (inactive),52.6%
CC(C)c1ccc(NC(=O)C(=O)NCCN2CCN(c3ccc(Cl)cc3)CC2)cc1,0.121,29.8% (inactive),55.1%
CCOc1ccc2nc(NC(=O)c3ccc(S(=O)(=O)N(C)C)o3)sc2c1,0.115,31.5% (inactive),54.4%
Cc1cc(C)c2c(n1)sc1c(=O)n(CC(=O)Nc3ccc(F)cc3F)cnc12,0.126,45.2% (inactive),70.3%
Cc1noc(C2CN(S(=O)(=O)c3ccc(Cl)cc3)C2)n1,0.142,44.3% (inactive),70.8%
Cc1cc(C)c(NC(=O)CN2CCN(c3nccn3-c3ccccc3F)CC2)c(C)c1,0.0429,8.38% (inactive),22.6%
CC(=O)c1ccc(NC(=O)CSc2ccc(NC(=O)c3ccco3)nn2)cc1,0.0373,24.5% (active),47%
CCCNC(=O)Cn1c(=O)c2c(N3CCN(C(=O)c4ccco4)CC3)c(C)cnc2n(C)c1=O,0.127,48.2% (inactive),70%
Cc1ccccc1C(=O)Nn1cnc2c(cnn2C(C)(C)C)c1=O,0.0501,31.3% (inactive),53.1%
Cc1cc(NC(=O)C(C)Oc2ccccc2)n(-c2nc3c(cnn3-c3ccc(C)c(C)c3)c(=O)[nH]2)n1 (centres undefined),0.407,19.4% (active),19.7%
Cc1nc2ccccc2c(=O)n1-c1cccc(NC(=O)CCC2CCCCC2)c1,0.0678,11% (inactive),28.2%
O=S(=O)(NCC1(c2cccs2)CC1)c1ccc(OC(F)(F)F)cc1,0.153,0.436% (active),9.92%
Cc1cc(C)c2c(n1)nn1c(-n3ccnc3)cc(C)nc21,0.202,43.8% (inactive),65.7%
COc1ccc(C)cc1S(=O)(=O)Nc1cc(Cl)ccc1O,0.201,17.5% (active),33.4%
CCOCCn1c(=NC(=O)c2cc(C)no2)sc2cc(OC)c(OC)cc21,0.187,27.5% (active),50.7%
Cc1nc(-c2ccccc2)sc1C(=O)NCCOc1ccc2nnc(-c3ccccc3)n2n1,0.0398,37.1% (inactive),49.7%
